# Laboratory results reported in PubChem BioAssay.
# “And” between values parts separate entries of the source, which are not always exact repeats. Identical values can stand only once. The source made the active and inactive calls.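 How the source made its calls, unless noted: active means compounds whose cell count with miR-34 switched on is under 0.7 times the count with it off; inactive means the rest.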
# Legend:
# [1] = Wnt pathway potentiators raising nuclear beta-catenin – imaging, WNT3A-conditioned medium, mouse C2C12, NPC library, primary screen (AID 1117326; in the data active means nuclear beta-catenin stimulation mostly above about 4.2%, no sharp cut-off; inactive means mostly below about 10%); settings: stronger effect = higher value
# [2] = stimulators of insulin release from INS-1E, primary screen, cell-based, 5 mM glucose, NPC library (AID 1117329;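 active means compound raises insulin release from rat beta cells at 5 mM glucose, no numeric limit stated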); settings: rat INS-1E insulin secretion, at 10 µM, stronger effect = higher value
# [3] = growth inhibition of GSK3B-pretreated HCT116 cells – cell-based, CellTiter-Glo, 0.2 to 20 µM (AID 1117336;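 active means compounds lowering colon cancer cell viability after pretreatment blocking the GSK3B kinase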); settings: HCT116 viability after GSK3B inhibitor, at 20 µM, stronger effect = higher value
# [4] = inhibition of endothelial tube formation, primary screen, imaging, VEGF stimulated, CD31 staining, tube area, NPC library (AID 1117340;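 active means compound that reduces growth-factor-driven endothelial tube area in a mixed cell culture, no cutoff stated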); settings: VEGF-stimulated ADSC/ECFC co-culture, at 10 µM, stronger effect = higher value
# [5] = GLP1 release stimulators, primary, NCI-H716, NPC library (AID 1117341;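 active means compound raises GLP1 secretion from the human gut endocrine cells, with no numeric limit stated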); settings: NCI-H716 cells, at 10 µM, stronger effect = higher value
# [6] = HCT116 colon cancer cell growth inhibition, primary screen, CellTiter-Glo luminescence, NPC library (AID 1117342;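 active means compounds that lower survival of HCT116 colon cancer cells in the luminescence readout, no numeric limit stated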); settings: at 20 µM (top of the series)
# [7] = reduced SW480 viability measured with CellTiter-Glo, NPC library, primary (AID 1117343;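 active means compounds that lower viability of the colon cancer cells in the luminescence readout, with no numeric limit stated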); settings: CellTiter-Glo luminescence; at 20 µM (top of the series) unless noted
# [8] = NPC library primary testing for decreased DLD-1 cell viability via CellTiter-Glo (AID 1117346;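 active means compounds that lower survival of DLD-1 colon cancer cells in the luminescence readout, no cutoff given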); settings: DLD-1 viability, CellTiter-Glo luminescence; at 20 µM (top of the series)
# [9] = EMT-state selective cytotoxicity in co-culture – imaging, PC-3E GFP, TEM4-18 mCherry, primary screen (AID 1345086;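 active means compounds killing one labelled cell type while sparing the other, by normalised counts and ratio limits, not self-fluorescent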;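 on all read-outs here: cells exposed to compound for 72 h before imaging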;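 on red/green cell ratio (normalised): normalised mesenchymal count divided by normalised epithelial count so high means epithelial killing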); settings: PC-3E GFP / TEM4-18 mCherry co-culture, imaging cell counts, at 1 µM; for red/green cell ratio (normalised): actives lie on both sides, counts scaled to control wells, 1 = unselective
# [10] = viability loss with induced miR-34 in A549 – imaging, A549 dox-inducible miR-34, nuclei and caspase counts, primary screen (AID 1347080); settings: A549 miR-34 inducible, Hoechst nuclei count, 48 h
# [11] = target: NAD(+) hydrolase SARM1 (Homo sapiens) (UniProt Q6SZW1); test: blocking NAD cleavage by SARM1 SAM-TIR – cell lysate, NAD-Glo luminescence (AID 1508614;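 active means compound whose remaining NAD level is above about 45 nM, limit read from the data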); settings: SAM-TIR HEK293T lysate NADase, at 1 µM, stronger effect = higher value
# Chain of NAD(+) hydrolase SARM1 (Homo sapiens) (Q6SZW1 whole entry, looked up): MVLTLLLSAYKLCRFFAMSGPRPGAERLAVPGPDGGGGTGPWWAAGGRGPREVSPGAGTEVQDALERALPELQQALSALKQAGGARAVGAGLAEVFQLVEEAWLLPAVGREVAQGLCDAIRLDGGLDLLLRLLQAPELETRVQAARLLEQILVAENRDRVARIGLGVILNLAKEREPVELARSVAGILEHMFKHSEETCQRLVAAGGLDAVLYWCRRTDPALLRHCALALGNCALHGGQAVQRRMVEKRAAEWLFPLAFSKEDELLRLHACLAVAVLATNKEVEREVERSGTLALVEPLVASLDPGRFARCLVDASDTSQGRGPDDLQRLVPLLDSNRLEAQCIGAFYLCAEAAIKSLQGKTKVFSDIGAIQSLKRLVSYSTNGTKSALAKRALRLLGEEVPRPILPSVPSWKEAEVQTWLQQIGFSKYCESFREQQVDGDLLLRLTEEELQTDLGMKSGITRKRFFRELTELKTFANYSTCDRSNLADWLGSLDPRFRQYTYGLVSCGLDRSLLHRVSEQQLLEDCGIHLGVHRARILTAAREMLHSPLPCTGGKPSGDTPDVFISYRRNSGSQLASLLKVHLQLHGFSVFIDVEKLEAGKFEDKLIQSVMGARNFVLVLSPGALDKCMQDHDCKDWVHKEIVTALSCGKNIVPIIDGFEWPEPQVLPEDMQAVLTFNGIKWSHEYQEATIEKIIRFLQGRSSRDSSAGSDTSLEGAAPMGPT
# [12] = compounds altering viability of human ES cells (AID 493140; call rule not given here;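 further: cells exposed to compounds for four days before counting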); settings: human embryonic stem cell survival screen; stronger effect = higher value
# [13] = P. berghei load reduction in hepatocytes – cell-based, HepG2, luciferase luminescence, HepG2 viability, primary screen (AID 624349; in the data active means parasite load remaining mostly below about 12%, no sharp cut-off; inactive means mostly above about 10%;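 further: 100% = mean of DMSO negative control wells on the same plate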); settings: P. berghei liver stage in HepG2, luciferase luminescence, concentration not given here; parasite load remaining: stronger effect = lower value; viability: measured here: HepG2 viability without parasites
# [14] = MELAS cybrid and Rieske KO viability enhancers – cell-based, MELAS cybrids, Rieske KO mouse fibroblasts, CellTiter-Glo, primary screen (AID 1508586;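 active means mean z-score across replicates of 1.96 or higher in either the MELAS or the Rieske mutant cell line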;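 further: z relative to plate mean and SD of compound and empty wells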); settings: low glucose
# [15] = measured here: epithelial PC-3E GFP cell survival
# [16] = measured here: mesenchymal TEM4-18 mCherry cell survival
# [17] = stronger effect = lower value, cell number ratio, induced over uninduced
# [18] = measured here: relative caspase fold change +Dox/-Dox
# [19] = measured here: total cells with miR-34 induction, stronger effect = lower value
# [20] = measured here: total cells without miR-34 induction
# [21] = MELAS cybrid survival, CellTiter-Glo 48 h, stronger effect = higher value
# [22] = Rieske KO mouse fibroblast survival, CellTiter-Glo 72 h
smiles,measurement,setting,value
CC(O)C(=O)O (stereo not drawn),nuclear beta-catenin stimulation,[1]; at 10 µM,2.5% (inactive)
same,nuclear beta-catenin stimulation,"[1]; stimulation, at 2 µM",3%
same,insulin secretion stimulation,[2],-0.6% (inactive)
same,viability decrease,[3],-5.3% (inactive)
same,tube area decrease,[4],8.4% (inactive)
same,GLP1 secretion stimulation,[5],3.4% (inactive)
same,inhibition of viability,[6],2.73% (inactive)
same,viability decrease (inhibition),[7],-11.7% (inactive)
same,viability decrease (inhibition),[8],-8.5% (inactive)
same,red/green cell ratio (normalised),[9],1.08 (inactive)
same,normalised cell number,[9]; [15],1.05
same,normalised cell number,[9]; [16],1.14
same,fold change,[10]; [17],0.885 (inactive)
same,fold change,[10]; [18],0.852
same,cell count,[10]; [19],8900
same,cell count,[10]; [20],10100
same,remaining NAD,[11],10 nM (inactive)
CC(=O)N[C@@H](CC(C)C)C(=O)O,survival,[12],3.17 (inactive)
same,parasite load remaining,[13],73.5% (inactive) and 218% (inactive)
same,viability,[13],98.8% and 70.6%
same,nuclear beta-catenin stimulation,[1]; at 10 µM,0% (inactive)
same,nuclear beta-catenin stimulation,"[1]; stimulation, at 2 µM",1.3%
same,insulin secretion stimulation,[2],-1% (inactive)
same,viability decrease,[3],-27.2% (inactive)
same,tube area decrease,[4],-4.7% (inactive)
same,GLP1 secretion stimulation,[5],-1.9% (inactive)
same,inhibition of viability,[6],-7.5% (inactive)
same,viability decrease (inhibition),[7],28% (inactive)
same,viability decrease (inhibition),[8],-12.9% (inactive)
same,red/green cell ratio (normalised),[9],0.81 (inactive)
same,normalised cell number,[9]; [15],1.12
same,normalised cell number,[9]; [16],0.91
same,fold change,[10]; [17],0.893 (inactive)
same,fold change,[10]; [18],1.09
same,cell count,[10]; [19],9170
same,cell count,[10]; [20],10300
same,z-score,[14]; [21],0.637 (inactive)
same,z-score,[14]; [22],-0.175
O=S(=O)(O)CCCS(=O)(=O)O,nuclear beta-catenin stimulation,[1]; at 10 µM,-2.1% (inactive)
same,nuclear beta-catenin stimulation,"[1]; stimulation, at 2 µM",-0.3%
same,insulin secretion stimulation,[2],2.9% (inactive)
same,viability decrease,[3],-15.7% (inactive)
same,tube area decrease,[4],-1.1% (inactive)
same,GLP1 secretion stimulation,[5],-2.7% (inactive)
same,inhibition of viability,[6],-1.7% (inactive)
same,viability decrease (inhibition),[7],-9.3% (inactive)
same,viability decrease (inhibition),[8],-13.5% (inactive)
same,red/green cell ratio (normalised),[9],0.74 (inactive)
same,normalised cell number,[9]; [15],1.27
same,normalised cell number,[9]; [16],0.94
same,fold change,[10]; [17],0.939 (inactive)
same,fold change,[10]; [18],1.14
same,cell count,[10]; [19],9300
same,cell count,[10]; [20],9900
same,remaining NAD,[11],10 nM (inactive)
Cc1cccc(C)c1NC(=O)c1ccccc1C(=O)O,nuclear beta-catenin stimulation,[1]; at 10 µM,0.1% (inactive)
same,nuclear beta-catenin stimulation,"[1]; stimulation, at 2 µM",0.7%
same,insulin secretion stimulation,[2],-0.4% (inactive)
same,viability decrease,[3],-4.6% (inactive)
same,tube area decrease,[4],-28.9% (inactive)
same,GLP1 secretion stimulation,[5],1.9% (inactive)
same,inhibition of viability,[6],3.1% (inactive)
same,viability decrease (inhibition),[7],49.6% (inactive)
same,viability decrease (inhibition),[8],17.1% (inactive)
same,red/green cell ratio (normalised),[9],0.84 (inactive)
same,normalised cell number,[9]; [15],0.94
same,normalised cell number,[9]; [16],0.79
same,fold change,[10]; [17],0.96 (inactive)
same,fold change,[10]; [18],0.664
same,cell count,[10]; [19],8770
same,cell count,[10]; [20],9130
same,remaining NAD,[11],10 nM (inactive)
CCN1C(=O)NC(c2ccccc2)C1=O (stereo not drawn),survival,[12],2.42 (inactive)
same,parasite load remaining,[13],83.9% (inactive)
same,viability,[13],100%
same,nuclear beta-catenin stimulation,[1]; at 10 µM,-2.4% (inactive)
same,nuclear beta-catenin stimulation,"[1]; stimulation, at 2 µM",-0.9%
same,insulin secretion stimulation,[2],-1% (inactive)
same,viability decrease,[3],-5.5% (inactive)
same,tube area decrease,[4],-23% (inactive)
same,GLP1 secretion stimulation,[5],7% (inactive)
same,inhibition of viability,[6],-1% (inactive)
same,viability decrease (inhibition),[7],2.2% (inactive)
same,viability decrease (inhibition),[8],8.6% (inactive)
same,red/green cell ratio (normalised),[9],0.92 (inactive)
same,normalised cell number,[9]; [15],1.08
same,normalised cell number,[9]; [16],1
same,fold change,[10]; [17],0.858 (inactive)
same,fold change,[10]; [18],1.11
same,cell count,[10]; [19],8830
same,cell count,[10]; [20],10300
same,z-score,[14]; [21],0.723 (inactive)
same,z-score,[14]; [22],0.79
same,remaining NAD,[11],10 nM (inactive)
CN1C(=O)CC(c2ccccc2)C1=O (stereo not drawn),survival,[12],19.1 (inactive)
same,parasite load remaining,[13],94.6% (inactive)
same,viability,[13],73.1%
same,nuclear beta-catenin stimulation,[1]; at 10 µM,0.4% (inactive)
same,nuclear beta-catenin stimulation,"[1]; stimulation, at 2 µM",0.3%
same,insulin secretion stimulation,[2],-0.7% (inactive)
same,viability decrease,[3],4.95% (inactive)
same,tube area decrease,[4],-2.7% (inactive)
same,GLP1 secretion stimulation,[5],-0.4% (inactive)
same,inhibition of viability,[6],-5.7% (inactive)
same,viability decrease (inhibition),[7],54.4% (active)
same,viability decrease (inhibition),[8],12.9% (inactive)
same,red/green cell ratio (normalised),[9],0.99 (inactive)
same,normalised cell number,[9]; [15],1.01
same,normalised cell number,[9]; [16],1
same,fold change,[10]; [17],0.941 (inactive) and 0.972 (inactive)
same,fold change,[10]; [18],1.17 and 0.864
same,cell count,[10]; [19],9250 and 9510
same,cell count,[10]; [20],9830 and 9780
same,z-score,[14]; [21],0.397 (inactive)
same,z-score,[14]; [22],0.0941
same,remaining NAD,[11],10 nM (inactive)
O=C(NCC(O)CO)c1c(I)c(C(=O)NCC(O)CO)c(I)c(N(CCO)C(=O)CO)c1I (stereo not drawn),survival,[12],5.33 (inactive)
same,parasite load remaining,[13],117% (inactive)
same,viability,[13],103%
same,nuclear beta-catenin stimulation,[1]; at 10 µM,0.6% (inactive)
same,nuclear beta-catenin stimulation,"[1]; stimulation, at 2 µM",1.1%
same,insulin secretion stimulation,[2],2.2% (inactive)
same,viability decrease,[3],-0.3% (inactive)
same,tube area decrease,[4],-24.3% (inactive)
same,GLP1 secretion stimulation,[5],-2.6% (inactive)
same,inhibition of viability,[6],50.9% (active)
same,viability decrease (inhibition),[7],15.5% (inactive)
same,viability decrease (inhibition),[8],27.9% (inactive)
same,red/green cell ratio (normalised),[9],0.86 (inactive)
same,normalised cell number,[9]; [15],1.25
same,normalised cell number,[9]; [16],1.07
same,fold change,[10]; [17],0.865 (inactive)
same,fold change,[10]; [18],1.27
same,cell count,[10]; [19],8520
same,cell count,[10]; [20],9850
same,z-score,[14]; [21],-0.49 (inactive)
same,z-score,[14]; [22],-1.02
same,remaining NAD,[11],10 nM (inactive)
CC(C)(C)CC(C)(C)c1cc(Cc2cc(C(C)(C)CC(C)(C)C)cc(-n3nc4ccccc4n3)c2O)c(O)c(-n2nc3ccccc3n2)c1,nuclear beta-catenin stimulation,[1]; at 10 µM,3.9% (inactive)
same,nuclear beta-catenin stimulation,"[1]; stimulation, at 2 µM",2.5%
same,insulin secretion stimulation,[2],1.7% (inactive)
same,viability decrease,[3],9.1% (inactive)
same,tube area decrease,[4],-10.3% (inactive)
same,GLP1 secretion stimulation,[5],3.4% (inactive)
same,inhibition of viability,[6],1.9% (inactive)
same,viability decrease (inhibition),[7],-54% (inactive)
same,viability decrease (inhibition),[8],7.4% (inactive)
same,red/green cell ratio (normalised),[9],0.81 (inactive)
same,normalised cell number,[9]; [15],1.28
same,normalised cell number,[9]; [16],1.04
same,fold change,[10]; [17],0.928 (inactive)
same,fold change,[10]; [18],0.844
same,cell count,[10]; [19],9130
same,cell count,[10]; [20],9830
same,remaining NAD,[11],10 nM (inactive)
Cc1cccc(C)c1NC(=O)CN1CCN(CCCC(c2ccc(F)cc2)c2ccc(F)cc2)CC1,survival,[12],2.42 (inactive)
same,parasite load remaining,[13],135% (inactive) and 49% (inactive)
same,viability,[13],101% and 79.5%
same,nuclear beta-catenin stimulation,[1]; at 10 µM,4.7% (inactive)
same,nuclear beta-catenin stimulation,"[1]; stimulation, at 2 µM",1.2%
same,insulin secretion stimulation,[2],-1.1% (inactive)
same,viability decrease,[3],99.6% (active)
same,tube area decrease,[4],82.9% (active)
same,GLP1 secretion stimulation,[5],-2.6% (inactive)
same,inhibition of viability,[6],99.7% (active)
same,viability decrease (inhibition),[7],97.6% (active)
same,viability decrease (inhibition),[8],102% (active)
same,red/green cell ratio (normalised),[9],1.02 (inactive)
same,normalised cell number,[9]; [15],1.1
same,normalised cell number,[9]; [16],1.13
same,fold change,[10]; [17],0.884 (inactive)
same,fold change,[10]; [18],1.28
same,cell count,[10]; [19],8280
same,cell count,[10]; [20],9370
same,z-score,[14]; [21],0.335 (inactive)
same,z-score,[14]; [22],0.284
CC(=O)N[C@@H](CCC(N)=O)C(=O)O,nuclear beta-catenin stimulation,[1]; at 10 µM,-2.5% (inactive)
same,nuclear beta-catenin stimulation,"[1]; stimulation, at 2 µM",0.1%
same,insulin secretion stimulation,[2],2.8% (inactive)
same,viability decrease,[3],-2.5% (inactive)
same,tube area decrease,[4],12.1% (inactive)
same,GLP1 secretion stimulation,[5],-3.6% (inactive)
same,inhibition of viability,[6],0.7% (inactive)
same,viability decrease (inhibition),[7],9.6% (inactive)
same,viability decrease (inhibition),[8],-3.7% (inactive)
same,red/green cell ratio (normalised),[9],0.96 (inactive)
same,normalised cell number,[9]; [15],0.97
same,normalised cell number,[9]; [16],0.93
same,fold change,[10]; [17],0.922 (inactive)
same,fold change,[10]; [18],0.675
same,cell count,[10]; [19],8950
same,cell count,[10]; [20],9710
same,remaining NAD,[11],10 nM (inactive)
